High-throughput results (PubChem)
Compounds with a hit are over-represented: about 3.7% of the library has one in this group of screens.
TCR act: activates T cell receptor signaling; primary human leukocytes, anti-CD3, IL-2 HTRF, 48 h; Potency, µM (titrated, usually from 9.22 µM), for inactives: top-dose activation of IL-2 secretion, actives largely listed as activators; 330,000 tested, under 10 active; note: % of control where 0% means no effect
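IL-2 release read by HTRF sandwich (Eu cryptate donor, d2 acceptor, 665 nm emission) after 48 hr exposure of primary human leukocytes to compound together with anti-CD3 beads in the absence of co-stimulatory signals.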
FEN1 inh-1: inhibitors of human flap endonuclease 1; AID 588795; P39748; Recombinant FEN1 flap cleavage, fluorescence, 15 min; Potency, µM (titrated, usually from 114 µM), inactives show at the highest dose activity change, negative = inhibition, most hits filed as inhibitors; actives 0.35% (n = 390,000); note: potency is the fitted concentration of half-maximal effect; % is set by controls: 0 for no effect and ±100 for the full control effect; nearly all actives have a fitted effect of over 65% in size
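FEN1 at 10 nM, compound pretreatment for 15 min (room temperature), 50 nM final substrate to initiate; endpoint reads at 0 and 15 min; DMSO-only plates used as vehicle background.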
PI5P4K alpha inh: blocks human PI5P4K alpha kinase activity | P48426 | PI5P4Kalpha enzyme, ADP-Glo luminescence, 60 min; active compounds read low | max response, % | actives 1.2% (n = 330,000) | AID 652105; active = max response of -50% or lower; inconclusive = between -30% and -50%; inactive = -30% or higher; note: value at the top dose of about 77 µM; % is set by controls: 0 for no effect and ±100 for the full control effect
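Reactions run in 0.038 M HEPES pH 7.4, 0.28 mM EGTA, 0.1% CHAPS and 5% DMSO, with PI5P4Kalpha, substrate, compound and 5 microM ATP final, one hour at room temperature. Readout is ADP-Glo luminescence.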
VDR inh: vitamin D3 receptor (human) inhibition; P11473; VDR-SRC2-3 peptide fluorescence polarization, 2 h; Potency, µM, for the others: max response, negative = inhibition, usual class: inhibitors; actives 0.93% (n = 400,000); note: potency is the fitted concentration of half-maximal effect; % is set by controls: 0 for no effect and ±100 for the full control effect
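Inhibition of the VDR/SRC2-3 peptide interaction is quantified by fluorescence polarization. Compounds (23 nl, pintool) incubate with the reagents for 2 hours at ambient room temperature.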
PLK1 PBD inh: inhibitors of human PLK1 polo-box domain binding. Plk1 PBD binding of FITC phosphopeptide, fluorescence polarization. Potency, µM, inactives show max response, negative = inhibition, hits mostly inhibitors. actives 2.8% (n = 360,000); note: potency is the fitted concentration of half-maximal effect; series mostly up to about 57 µM; % is set by controls: 0 for no effect and ±100 for the full control effect; nearly all actives have a fitted effect of over 65% in size
Target sequence (P53350 whole entry, looked up, the tested form may be a part): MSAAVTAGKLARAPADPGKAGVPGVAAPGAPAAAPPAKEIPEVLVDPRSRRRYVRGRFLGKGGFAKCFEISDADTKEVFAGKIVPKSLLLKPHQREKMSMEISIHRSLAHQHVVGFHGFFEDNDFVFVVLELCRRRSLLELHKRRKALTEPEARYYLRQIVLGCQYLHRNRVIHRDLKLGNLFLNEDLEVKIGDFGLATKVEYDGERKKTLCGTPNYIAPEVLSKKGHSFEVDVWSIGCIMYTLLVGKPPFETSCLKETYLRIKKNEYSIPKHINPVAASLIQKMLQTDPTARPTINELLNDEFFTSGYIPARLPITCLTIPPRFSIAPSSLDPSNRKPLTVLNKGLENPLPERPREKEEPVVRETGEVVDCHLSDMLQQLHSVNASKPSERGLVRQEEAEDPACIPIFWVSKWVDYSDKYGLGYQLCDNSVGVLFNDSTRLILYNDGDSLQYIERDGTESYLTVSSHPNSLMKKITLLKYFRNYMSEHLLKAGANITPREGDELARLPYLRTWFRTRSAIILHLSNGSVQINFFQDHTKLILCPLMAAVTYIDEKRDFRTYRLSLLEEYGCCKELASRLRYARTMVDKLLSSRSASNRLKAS
WRN helicase inh-1: WRN helicase (human) inhibition | Potency, µM (highest dose often 114 µM), for the others: top-dose activity change, negative = inhibition, usual class: inhibitors | Q14191 | WRN helicase unwinding, fluorescent forked duplex, kinetic | actives 0.46% (n = 360,000); note: potency is the fitted concentration of half-maximal effect; % is set by controls: 0 for no effect and ±100 for the full control effect; nearly all actives have a fitted effect of over 55% in size
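Kinetic fluorescence helicase assay: unwinding of a quenched forked DNA duplex (100 nM final) with 2 mM ATP final raises red fluorescence (525/598 nm). Compounds sat 15 min at room temperature with 20 nM WRN beforehand.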
FEN1 inh-2: confirmation of human FEN1 inhibitors; Potency, µM, actives largely listed as inhibitors; actives 79% (n = 880); FEN1 flap cleavage, TAMRA/BHQ2 fluorogenic DNA substrate; AID 720498; shares compounds with FEN1 inh-1; note: potency is the fitted concentration of half-maximal effect; nearly all actives have a fitted effect of over 60% in size
WRN helicase inh-2: WRN helicase inhibition, cherry-pick retest; Potency, µM (highest dose often 57.1 µM), for inactives: top-dose activity, negative = inhibition, actives largely listed as inhibitors; actives 63% (n = 610); shares compounds with WRN helicase inh-1; WRN helicase DNA unwinding, fluorescence kinetic; note: potency is the fitted concentration of half-maximal effect; nearly all actives have a fitted effect of over 65% in size
TO displacement: counter-screen for WRN helicase inhibitors: DNA binding; shares compounds with WRN helicase inh-1; actives 10% (n = 610); Potency, µM (titrated, usually from 57.1 µM), without a hit: at the highest dose activity change, negative = inhibition, most hits filed as inhibitors; thiazole orange DNA binding displacement, fluorescence;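 note: drop in dye fluorescence marks compound binding to DNA; potency is the fitted concentration of half-maximal effect; % is set by controls: 0 for no effect and ±100 for the full control effect; nearly all actives have a fitted effect of over 60% in size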
BLM counter: blocks human BLM helicase in WRN counterscreen; shares compounds with WRN helicase inh-1; Recombinant BLM helicase DNA unwinding, red fluorescence; Potency, µM (top dose mostly 57.1 µM), for the others: top-dose activity change, negative = inhibition, actives largely listed as inhibitors; actives 60% (n = 610); note: potency is the fitted concentration of half-maximal effect; nearly all actives have a fitted effect of over 60% in size
TbPYK confirm: Trypanosoma brucei pyruvate kinase inhibition, cherry-pick confirmation | shares compounds with PLK1 PBD inh | recombinant TbPYK, Kinase-Glo ATP luminescence | Potency, µM (titrated, usually from 76.9 µM), for inactives: at the top dose activity change, negative = inhibition, actives largely listed as inhibitors | actives 67% (n = 890) | AID 720569; note: potency is the fitted concentration of half-maximal effect; % is set by controls: 0 for no effect and ±100 for the full control effect; nearly all actives have a fitted effect of over 70% in size
TbPYK ADP-Glo: orthogonal confirmation of Trypanosoma brucei pyruvate kinase inhibitors; Potency, µM (titrated, usually from 76.9 µM), inactives show at the top dose activity change, negative = inhibition, usual class: inhibitors; shares compounds with PLK1 PBD inh; recombinant TbPYK, ADP-Glo luminescence, 60 min; actives 62% (n = 890); note: potency is the fitted concentration of half-maximal effect; % is set by controls: 0 for no effect and ±100 for the full control effect; nearly all actives have a fitted effect of over 75% in size
The depositor's hits bear a star; i = inactive; ? = inconclusive; / = no result shown; [ ] = remark or other dose. Unless noted, calls come from the whole dose curve; as a rule, active = well fitted curve in the direction sought with a large enough effect; inconclusive = small, poorly fitted or top-dose-only effect, or another doubt; inactive = no such curve, though single readings can be large; an effect the other way counts as inactive or inconclusive.

SMILES | TCR act | FEN1 inh-1 | PI5P4K alpha inh | VDR inh | PLK1 PBD inh | WRN helicase inh-1 | FEN1 inh-2 | WRN helicase inh-2 | TO displacement | BLM counter | TbPYK confirm | TbPYK ADP-Glo
COC1C(C)OC(OC2CC(C)(O)Cc3cc4c(c(O)c32)C(=O)c2c(O)cc3c(c2C4=O)OC2OC3(C)C(O)C(N(C)C)C2O)C(OC)C1(C)OC (centres undefined) | -1% | 16µM* | 0 | 3% | -15% | 16µM* | 4.8* | 2.2µM* | 446% | ? | / | /
COc1ccc(CN2C(=O)NC(=O)/C(=C\c3ccco3)C2=O)cc1 | / | 28µM* | -77* | 54% | 1.2µM* | 22µM* | 76* | 19µM* | -14% | 8.6µM* | 28µM* | ?
COc1ccccc1N1C(=O)NC(=O)/C(=C/c2ccc([N+](=O)[O-])s2)C1=O | 3% | 45µM* | -63* | 45µM* | 3.4µM* | 35µM* | 11* | / | / | / | ? | ?
Cc1cc(/C=C2\C(=O)NC(=O)N(c3ccc(Br)cc3)C2=O)c(C)n1-c1cc(C(=O)O)cc(C(=O)O)c1 | -2% | ? | -77* | ? | 12µM* | 22µM* | ? | 24µM* | 0% | -17% | / | /
c1ccc(CCN2CCCC2)cc1 | / | 7% | / | / | / | / | / | / | / | / | / | /
O=C1NC(=O)N(CCc2ccc(F)cc2)C(=O)/C1=C/c1ccco1 | 6% | ? | -75* | 39% | 1.1µM* | 35µM* | 76* | / | / | / | 32µM* | ?
CC(=O)Oc1ccc2c3c1OC1[C@@H](OC(C)=O)C=C[C@H]4[C@H](C2)N(C)CC[C@]314 (some centres undefined) | / | / | / | 2% | / | / | / | / | / | / | / | /
CC[n+]1c(/C=C/C=C/c2ccc(N(C)C)cc2)sc2ccccc21 | 31% | 50µM* | ? | -154% | 0% | 56µM* | 38* | / | / | / | 32µM* | 10%
C=CCN(C1=NCCN1)c1c(Cl)cccc1Cl | / | / | / | 10% | / | / | / | / | / | / | / | /
C=C(C)[C@]12C[C@@H](C)[C@@]34O[C@](Cc5ccccc5)(O[C@@H]1[C@@H]3C=C(COC(=O)Cc1ccc(O)c(OC)c1)C[C@]1(O)C(=O)C(C)=C[C@@H]41)O2 | / | / | / | -13% | / | / | / | / | / | / | / | /
O=C1NC(=O)N(c2cccc(Cl)c2)C(=O)/C1=C\c1ccc(Sc2nc3ccccc3[nH]2)o1 | 1%[46.1 µM] | 45µM* | -74* | ? | 2.7µM* | 89µM* | ? | / | / | / | 16µM* | 16µM*
